POLH inh: blocks human DNA polymerase eta activity; Q9Y253; recombinant Pol eta, fluorescent DNA replication assay; Potency, µM (series often up to 114 µM), for inactives: at the top dose activity change, negative = inhibition, actives largely listed as inhibitors; 390,000 tested, 1.2% active; AID 588591; note: % is set by controls: 0 for no effect and ±100 for the full control effect
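Pol eta (10 nM) was preincubated with compounds for 15 min at room temperature, after which fluorescent replication substrate (50 nM final) was added to start the reaction. Fluorescence was read kinetically at 0 and 10 min.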
FEN1 inhibitor: human FEN1 inhibition; Recombinant FEN1 flap cleavage, fluorescence, 15 min; Potency, µM (highest dose often 114 µM), for inactives: at the highest dose activity change, negative = inhibition, actives largely listed as inhibitors; 390,000 tested, 0.35% active; note: % is set by controls: 0 for no effect and ±100 for the full control effect; nearly all actives have a fitted effect of over 65% in size
Target sequence (P39748 whole entry, looked up): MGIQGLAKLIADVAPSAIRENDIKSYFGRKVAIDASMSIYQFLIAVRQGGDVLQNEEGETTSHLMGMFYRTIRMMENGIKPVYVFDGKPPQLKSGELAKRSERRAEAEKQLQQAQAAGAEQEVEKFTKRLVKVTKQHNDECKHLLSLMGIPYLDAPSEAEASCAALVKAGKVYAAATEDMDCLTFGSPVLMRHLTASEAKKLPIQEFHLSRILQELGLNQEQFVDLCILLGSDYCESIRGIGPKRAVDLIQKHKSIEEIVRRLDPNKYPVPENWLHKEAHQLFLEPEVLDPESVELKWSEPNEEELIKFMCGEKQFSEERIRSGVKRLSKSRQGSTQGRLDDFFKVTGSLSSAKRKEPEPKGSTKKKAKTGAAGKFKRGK
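Recombinant FEN1 (10 nM) was preincubated with pin-transferred compounds for 15 min at room temperature, then flap DNA substrate (50 nM final) was added. Plates were read at 0 and 15 min, and normalized concentration–response data were fitted to a four-parameter Hill equation.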
Pol iota inh: blocks human DNA polymerase iota activity | Q9UNA4 | Pol iota fluorescent replication assay, 10 min | Potency, µM (doses to about 115 µM), for inactives: top-dose activity, negative = inhibition, actives largely listed as inhibitors | 390,000 tested, 1% active
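Pol iota at 10 nM preincubated 15 min with compounds at room temperature; reaction started with fluorescent substrate, 50 nM final. Fluorescence read kinetically at 0 and 10 min; buffer-only wells as negative control.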
WRN helicase inh: inhibitors of human WRN helicase. Q14191. WRN helicase unwinding, fluorescent forked duplex, kinetic. Potency, µM (titrated, usually from 114 µM), for inactives: at the highest dose activity change, negative = inhibition, hits mostly inhibitors. 360,000 tested, 0.46% active. AID 651768; note: % is set by controls: 0 for no effect and ±100 for the full control effect; nearly all actives have a fitted effect of over 55% in size
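Screening of the MLSMR collection measured strand separation of a quenched forked DNA duplex (100 nM) by 20 nM WRN with 2 mM ATP, all final. Compounds were preincubated with enzyme 15 min at room temperature.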
POLK inh: blocks human DNA polymerase kappa activity | 400,000 tested, 0.53% active | purified Pol kappa, fluorescent DNA synthesis assay, 10 min | Potency, µM (titrated, usually from 107 µM), for the others: at the top dose activity, negative = inhibition, hits mostly inhibitors | AID 588579 | Q9UBT6; note: % is set by controls: 0 for no effect and ±100 for the full control effect
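Kinetic fluorescence readout at 0 and 10 min followed reaction start with substrate at 50 nM final. Beforehand, enzyme (10 nM Pol kappa) stood 15 min with compound at room temperature; buffer-only wells were negative controls.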
POLB inh: DNA polymerase beta (human) inhibition | P06746 | Pol beta primer extension/strand displacement, fluorescence kinetic | Potency, µM (titrated, usually from 114 µM), for inactives: at the top dose activity change, negative = inhibition, usual class: inhibitors | 340,000 tested, 1.3% active | AID 485314; note: % is set by controls: 0 for no effect and ±100 for the full control effect
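Reaction started by 50 nM substrate onto compound-treated Pol beta (10 nM, 15 min preincubation, room temperature); plates read at 0 min and 10 min. Normalized concentration-effect data fitted by four-parameter Hill equation.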
Numbers without * were called inactive; u = inconclusive; x = no result given; [ ] = dose if it differs, or a comment. Hits are enriched below; roughly 2.4% of the tested compounds scored in any of these assays. Calls come from the whole dose curve; as a rule, active = well fitted curve in the direction sought with a large enough effect; inconclusive = small, poorly fitted or top-dose-only effect, or another doubt; inactive = no such curve, though single readings can be large; an effect the other way counts as inactive or inconclusive. Potency is the fitted concentration of half-maximal effect.

SMILES | POLH inh | FEN1 inhibitor | Pol iota inh | WRN helicase inh | POLK inh | POLB inh
CCOc1ccc(N2C(=O)c3n[nH]c(-c4cccs4)c3C2c2cccc(F)c2)cc1 (configuration not stated) | x | u | 12.6µM* | x | 0.7% | 8.3%
O=C(/C=C/c1ccc(O)c(O)c1)c1ccc(O)cc1O | x | x | x | x | 21.2µM* | x
Cc1cc(=O)oc2cc(OCC(=O)Nc3ccc(O)c(C(=O)O)c3)ccc12 | u | -25.1% | u | x | -16.8% | u
CCC(C)Nc1nc(N)c([N+](=O)[O-])c(N2CCCCCC2)n1 (configuration not stated) | -11.8% | u | 69.6% | -1.7%[11.6 µM] | -11.4% | -20.7%
COc1ccc(-n2c(-c3ccc(Cl)cc3)c[n+]3c2CCc2ccccc2-3)cc1 | -18.1% | -6.1% | 33.3% | 5.7% | -4.3% | -0.4%
CC(/C=N/NC(=O)Cc1cccn1C)=C\c1ccco1 | u | -0.8% | 44.7µM* | -19.1%[57.1 µM] | u | u
Cc1ccc(S(=O)(=O)N2CCN(c3nc(-c4ccc(F)cc4)nc4cc(Cl)ccc34)CC2)cc1 | x | 12.2% | -3.1% | x | -13.6% | x
CCOC(=O)NC1(Nc2cccc(Cl)c2)Oc2ccccc2O1 | -11.2% | 0.8% | 25.1µM* | -16.9% | u | 4.2%
CC1C/C(=N\NC(N)=S)c2cc(Cl)ccc2S1 (configuration not stated) | -8.8% | 11.0% | 79.4µM* | -29.8% | -8.4% | 6.5%
CCCC(=O)Nc1ccc(C(=O)NNC(=O)COc2ccc(Br)c(C)c2)cc1 | u | -8.3% | -25.0% | -8.5% | -2.1% | 50.1µM*
CCC(=O)N1CCc2cc(S(=O)(=O)CCC(=O)N3CCN(c4ccccc4)CC3)ccc21 | -14.1% | -2.6% | 16.0% | 2.3% | 0.0% | -0.1%
COc1ccc(N(C(=O)c2cccc(C)c2)S(=O)(=O)c2ccc3c(c2)n(C)c(=O)n3C)cc1 | -18.2% | 1.4% | 23.8% | x | 1.8% | -11.3%
O=C(O)c1nc(NCc2ccccc2)ncc1Cl | -9.2% | -10.5% | -20.0% | 2.6% | 10.9% | 34.1%
O=C(O)C1Sc2[nH]c(=O)sc2C2c3ccc(O)cc3OC(=O)C12 (configuration not stated) | -57.8% | u | u | 25.1µM* | u | 26.5%
CC(C)c1ccc(/C=C2\C(=N)N3N=C(CC(=O)N4CCCCC4)SC3=NC2=O)cc1 | -2.9% | -5.5% | 20µM* | 5.1%[11.6 µM] | u | -32.9%
COc1ccc(-c2noc(-c3ccccc3NC(=O)c3cc(OC)c(OC)c(OC)c3)n2)cc1 | -6.5% | 16.5% | 26.0% | x | 3.4% | -1.7%
COc1cc(OC)c2c(O)c3c(c(-c4c5c(c(O)c6c(OC)cc(OC)cc46)CO[C@@H](C)[C@H]5O)c2c1)[C@H](O)[C@H](C)OC3 | 20µM* | u | u | 50.1µM* | 39.8µM* | 35.5µM*
CCCCSc1ccc2nc(-c3ccc(C#N)cc3)cn2c1 | -5.7% | -13.9% | 2.1% | -10.8% | -16.3% | 3.8%
COc1cccc(C(=O)NC2CC3CCCC(C2)N3CC(=O)Nc2ccccc2)c1 (configuration not stated) | u | -11.9% | u | u | -5.5% | 39.8µM*
COc1ccc(/C=N/Nc2cc(C)nc3ccccc23)cc1 | u | 39.8µM* | u | u | -22.7% | 79.4µM*
O=C(Nc1nc2c(F)cccc2s1)c1ccco1 | -10.0% | 13.7% | 4.1% | 0.7% | 15.8% | 0.9%
CC1=C(C(=O)Nc2cccc(C(F)(F)F)c2)C(c2ccccc2)n2ncnc2N1 (configuration not stated) | -18.8% | -6.2% | 1.2% | x | -16.7%[60.1 µM] | -7.9%
Cc1noc(C)c1-c1cc(NCCN2CCOCC2)ncn1 | x | x | x | x | 1.4%[60.1 µM] | x
CC(=O)Nc1sc2c(c1C#N)CCN(Cc1ccccc1)C2 | -15.4% | 0.0% | 59.1% | 0.6% | -10.9% | -1.8%
